Measured values: the supplement of paper PMC6555819

What was measured:
Test in all cases: PBM binding z-score (relative to random genomic background probes); higher = stronger binding; sequences stand for … in GC…GCGATTGACAGCGTAGAATGAAGG
[1] = test system: FXR:RXRa (NR concentration 270 nM, RXRa partner concentration 90 nM)
In short: (§1)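 Ligand-free nuclear receptor dimers were applied to custom Agilent 4×180K protein-binding microarrays whose double-stranded probes carried direct-repeat seeds, single-nucleotide variants, half-site ablations and random human genomic background sequences in 34-nt variable regions. Incubation lasted 1 h. Binding z-scores were computed against the random background probes from regression-normalized fluorescence.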

[2] = test system: LXRa:RXRa (NR concentration 270 nM, RXRa partner concentration 90 nM)
In short: as §1

[3] = test system: LXRa homodimer (NR concentration 270 nM)
In short: as §1

[4] = test system: LXRb:RXRa (NR concentration 270 nM, RXRa partner concentration 90 nM)
In short: as §1

[5] = test system: LXRb homodimer (NR concentration 270 nM)
In short: as §1

[6] = test system: PPARa:RXRa (NR concentration 270 nM, RXRa partner concentration 90 nM)
In short: as §1

[7] = test system: PPARg:RXRa (NR concentration 180 nM, RXRa partner concentration 90 nM)
In short: as §1

[8] = test system: PPARg:RXRa 270nM:90nM, anti-RXR (NR concentration 270 nM, RXRa partner concentration 90 nM)
In short: as §1

[9] = test system: PPARg:RXRa 30nM:10nM, anti-RXR (NR concentration 30 nM, RXRa partner concentration 10 nM)
In short: as §1

[10] = test system: PPARg:RXRa 90nM:30nM, anti-RXR (NR concentration 90 nM, RXRa partner concentration 30 nM)
In short: as §1

Sequence | PBM binding z-score [1] | PBM binding z-score [2] | PBM binding z-score [3] | PBM binding z-score [4] | PBM binding z-score [5] | PBM binding z-score [6] | PBM binding z-score [7] | PBM binding z-score [8] | PBM binding z-score [9] | PBM binding z-score [10]
GCTAGTAGGCCATTTGGGTCACTCAATGACGGGC | -0.0419 | -0.00892 | -0.666 | -0.044 | -0.894 | 1.98 | 2.27 | 2.41 | 0.459 | 1.79
CCTACTGGGCCAAGGTCATGGATCAGTCAAAGCA | 3.04 | 3.08 | 0.47 | 3.01 | -0.724 | 4.32 | 4.52 | 4.76 | 1.8 | 3.69
GCTAGCAGGCCATTTGGGTGACTCAATGACGGGC | -0.535 | -0.729 | -0.901 | -1.05 | -1.19 | 0.031 | 0.218 | -0.431 | -0.682 | -0.48
GGAACGAGCGCAAGTTGATAGCAGAGTTTGATGG | -0.654 | -0.851 | -0.781 | -1.08 | -1.48 | -0.641 | 0.166 | -0.948 | -0.778 | -0.888
TCTCGGAGCACACGAAAGGTCAGAGCTCGACATC | 1.92 | 3.07 | 1.44 | 2.84 | -0.493 | 3.39 | 0.926 | 1.94 | 1.5 | 1.49
GGAACGAGGGCAAGGTGATAGCAGAGTTTGATGG | 0.873 | 0.623 | -0.0759 | 0.183 | -0.496 | 1.74 | 1.76 | 1.89 | 0.199 | 1.19
ATACCAAGGTGATCGTGAGGTCGTTGCTACTAAC | 1.95 | 1.3 | 0.422 | 1.19 | 0.0744 | 1.65 | 0.201 | 0.438 | -0.28 | 0.185
ATCTCTAGGTAAAGATGGTTCAGTGAATGCAAAT | -0.0028 | 0.987 | 0.171 | 0.3 | 0.169 | 0.594 | 0.37 | 0.607 | 0.44 | 0.679
TCATATAGGTAAACAGGTGAAAGTCCGTAAGTTA | 0.771 | 1.07 | 0.337 | 0.884 | 0.0234 | 2.39 | 2.99 | 3.77 | 4.16 | 3.87
CGTTAAAGTTCAAGGTAACGTAACAGAAAGCAGC | 6.06 | 5.3 | 2.94 | 3.2 | 1.15 | 4.56 | 3.3 | 4.01 | 1.81 | 3.27
TAGCCTAGGTTAGATCGGGCCAGTATACGCTATA | 0.436 | -0.519 | -0.629 | -0.408 | -0.862 | -0.226 | 0.102 | -0.562 | -0.333 | -0.187
AGAATGAGGTTATTAAGATCAGCGAATTGCGGTC | 1.3 | 1.23 | 0.0436 | 1.11 | -0.0862 | 2.49 | 1.47 | 1.85 | 0.288 | 1.29
TGAATGAGGGTATAAGATCAGGGAACGTTGCAAA | 0.413 | 0.344 | -0.145 | 0.00334 | 0.501 | 0.874 | 0.576 | 1.23 | 1.11 | 0.839
TCTTGTAGATCAGCAGGTTAGGAAAGCTGGCCAA | -0.1 | 0.244 | -0.295 | -0.112 | -0.394 | 0.532 | -0.423 | 1.47 | 2.53 | 2.15
GCTATTAATTGAAAGGGCAACCGAATGATTCTCG | 0.000102 | 0.439 | 1.02 | 0.408 | -0.192 | 1.08 | 0.608 | 0.921 | -0.0129 | 0.592
CCTACTGGGCCATCAGGTCATTGTTATCAACGTT | 1.46 | 1.31 | 1.14 | 1.7 | -0.00639 | 2.76 | 2.54 | 3.66 | 1.36 | 2.74
CAAACTAGGTCAAAGGTCCAAGTCGAGCCAACCA | 5.12 | 4.21 | 0.693 | 3.08 | 0.0587 | 6.27 | 12.8 | 10.1 | 12.4 | 12.2
TCGAGTAGGTTAGTAGGGGCATTCAGCCAACATA | 0.292 | -0.0612 | -0.0759 | 0.774 | -0.216 | 1.29 | 1.01 | 1.82 | 0.971 | 1.35
AGAACGAGGGCAATGAGTTGATTGCACGGGTGGC | 0.165 | 0.157 | -0.593 | -0.398 | -0.715 | 1.23 | 1.15 | 0.624 | -0.179 | 0.252
ACAGACATGTGATGAAGGTAACTCAGGCTATCAT | 0.000592 | -0.0384 | -0.258 | -0.35 | -0.283 | -0.131 | 0.611 | -0.0726 | -0.0978 | 0.0328
TATGCTAGGTCAACGATGGTCAGCTAATCTGCTA | 3.36 | 4.53 | 2.1 | 2.25 | 0.889 | 3.37 | 2.89 | 2.78 | 0.716 | 1.87
ATCTCTAGGTAAAGATAGTTCAGTGGATGCAAAT | 0.0236 | 4.13 | 0.642 | 0.57 | 0.439 | 0.29 | 0.474 | 0.242 | 0.139 | 0.257

Sequence | PBM binding z-score [1] | PBM binding z-score [2] | PBM binding z-score [3] | PBM binding z-score [4] | PBM binding z-score [5] | PBM binding z-score [6] | PBM binding z-score [7] | PBM binding z-score [8] | PBM binding z-score [9] | PBM binding z-score [10]
AGAATGAGGTTAAGATCAGGCAAACAGAATACAT | 2.11 | 5.61 | -0.312 | 2.82 | -0.408 | 3.45 | 2.21 | 2.38 | 0.95 | 1.63
ATCTCTAGGTAACAATTTCAGTGAAAGAGAGGAC | 0.775 | 0.589 | 0.266 | 0.374 | 1.34 | 0.437 | 0.734 | 0.62 | 0.676 | 0.649
CTCGAAAGGTCGGGCTCAGGTGAGTATACCAAAC | 3.1 | 2.11 | -0.238 | 1.9 | 0.116 | 3.25 | 0.671 | 1.88 | -0.168 | 0.853
CAAGCTAGGTCACGAAAGGTCAAAGTCGAATGAC | 7.45 | 8.14 | 8.09 | 7.63 | 2.75 | 6.5 | 7.39 | 7.14 | 4.23 | 6.31
TAGCCTAGGTCAAATCGGGCCAGTATACGCTATA | 5.06 | 4.49 | 0.78 | 3.26 | 0.87 | 4.1 | 2.33 | 2.88 | 0.735 | 2.01
CGAGCTAGGTCATTGACAGGACAGTGAATAGTAA | 5.01 | 3.11 | 0.348 | 2 | -0.314 | 3.33 | 2.12 | 2.15 | 0.406 | 1.34
ACTAGTTGGTCAGCTGAGGTGACACACAATTCGG | 1.58 | 0.508 | -0.0551 | 0.499 | -0.125 | 1.27 | 1.16 | 0.582 | -0.235 | 0.398
CGGCCAAGGTCATAGGAGGTCAGTGAAGACAGAT | 7.73 | 7.58 | 4.26 | 6.03 | 0.344 | 5.82 | 5.92 | 5.6 | 2.38 | 4.77
GATACAGGGTCACGGCCAGAGTACGCGTATTGAT | 7.54 | 5.1 | -0.0336 | 4.33 | -0.171 | 6.26 | 8.33 | 7.43 | 3.93 | 6.41
CCTACTGGGCCAAGGTCAATGATCAGTCAAAGCA | 2.52 | 2.33 | 0.441 | 2.32 | -0.518 | 3.85 | 4.03 | 4.33 | 2.07 | 3.39
CCTTACGGGTCGCGAGGTTATAGCACGACGAGCG | 2.87 | 1.99 | -0.147 | 1.82 | -0.455 | 3.61 | 1.91 | 2.15 | 0.056 | 0.872
CGAACTAGGTCATCCAGGACAGTGGATACATTGA | 4.72 | 2.32 | 0.245 | 1.99 | 0.307 | 4.9 | 7.83 | 5.84 | 4.33 | 5.96
TTACCAAGGTGAAGGTCGTTGAACCCTCTGTAGA | 3.72 | 3.95 | 1.78 | 2.99 | -0.723 | 3.27 | 3.46 | 4.28 | 2.15 | 3.9
AGGCAAAGTTCACTAGGTAACGTAAGATTCAGCT | 5.31 | 5.15 | 2.57 | 3.12 | 0.881 | 4.61 | 6.33 | 6.04 | 2.78 | 5.21
GTACCAAGGTGAATTGGTCGTTGATGAGTAGGCG | 0.321 | 0.0311 | -0.495 | -0.18 | -0.792 | 0.557 | 0.383 | 0.173 | -0.286 | -0.112
ATATGTACGTTAAGGGTCATTCAGGTTGGTTCGC | 4.5 | 4.13 | 2.57 | 4.2 | 1.31 | 4.74 | 4.87 | 6.38 | 4.9 | 6.21
CCTACTGGGCCAACGTCATTGATCAGTCAAAGCA | -0.18 | -0.496 | -0.262 | -0.492 | -0.8 | 0.419 | 0.876 | 0.556 | -0.362 | 0.3
CCTATCAGTTGACCATAAGGGCAACCGAAGCTCG | 0.965 | 0.314 | 0.218 | 0.583 | 0.56 | 0.693 | 0.456 | 0.233 | -0.0186 | 0.0779
AATACAGGGTCATCGTAGGCCACAGTACGCACAG | 7.48 | 6.72 | 3.33 | 4.97 | 1.33 | 5.98 | 7.16 | 6.32 | 2.8 | 5.05
CCGACTGGGGCAAGGTTACCAAAACGCACAGCCA | 0.221 | 0.494 | -0.00504 | 0.617 | -1.39 | 2.07 | 2.78 | 3.62 | 1.01 | 2.6
TCTTGTAGATCAGGCAGGTTAAGAAAGCCTGAGT | 0.09 | 0.00615 | -0.308 | 0.209 | -0.455 | 0.43 | -0.505 | 0.864 | 2.52 | 1.62
ACTATTAGTTGACTTAGGGTAACCGATACGACGC | 0.985 | 1.09 | 1.21 | 0.679 | 0.748 | 0.468 | 0.907 | 0.758 | 0.442 | 0.705
